Results on 12 compounds are retold here after article PMC11062922 (Nature Chemical Biology, 2023).

Like-named read-outs stand apart in the source and are kept apart here.

Parameters in all cases: species or system human, MV4-11 + K-562 + COLO205 + SK-N-BE2 + OVCAR-8
The subject of one assay is AXL. The conditions noted are these: read-out: apparent Kd, compound concentrations: 100 nM and 1000 nM (sheet 'Samples'), n = 1.
A further assay deals with CSK. As to conditions: read-out: apparent Kd, compound concentrations: 100 nM and 1000 nM (sheet 'Samples'), n = 1.
For the next assay, the system named is EPHA1. The conditions noted are these: read-out: apparent Kd, compound concentrations: 100 nM and 1000 nM (sheet 'Samples'), n = 1.
The test system of another assay is EPHB3. The conditions noted are these: read-out: apparent Kd, compound concentrations: 100 nM and 1000 nM (sheet 'Samples'), n = 1.
For the next assay, the system named is LYN. The conditions noted are these: read-out: apparent Kd, compound concentrations: 100 nM and 1000 nM (sheet 'Samples'), n = 1.
The test system of another assay is PIK3CG. The conditions noted are these: read-out: apparent Kd, compound concentrations: 100 nM and 1000 nM (sheet 'Samples'), n = 1.
Another assay has as its system RIPK2. The conditions noted are these: read-out: apparent Kd, n = 1.
The test system of the next assay is ULK1. The conditions noted are these: read-out: apparent Kd, compound concentrations: 100 nM and 1000 nM (sheet 'Samples'), n = 1.
A further assay concerns MAPKAPK2. The conditions noted are these: read-out: apparent Kd, n = 1.
A further assay deals with TGFBR2. The conditions noted are these: read-out: apparent Kd; compound concentrations:100 nM and 1000 nM (sheet 'Samples'); n = 1.
The next assay has as its system CDC42BPG. As to conditions: read-out: apparent Kd, compound concentrations: 100 nM and 1000 nM (sheet 'Samples'), n = 1.
Another assay relates to PDGFRB. As to conditions: read-out: apparent Kd, compound concentrations: 100 nM and 1000 nM (sheet 'Samples'), n = 1.
A further assay relates to PRKG1. The conditions noted are these: read-out: apparent Kd, n = 1.
A further assay has as its system CDK2. As to conditions: read-out: apparent Kd, compound concentrations: 100 nM and 1000 nM (sheet 'Samples'), n = 1.
In another assay the test system is PKN2. The conditions noted are these: read-out: apparent Kd, compound concentrations: 100 nM and 1000 nM (sheet 'Samples'), n = 1.
The test system of the next assay is ROCK1. As to conditions: read-out: apparent Kd, compound concentrations: 100 nM and 1000 nM (sheet 'Samples'), n = 1.
A further assay deals with CDC42BPA. As to conditions: read-out: apparent Kd; compound concentrations: 100 nM and 1000 nM (sheet 'Samples'), CATDS: 3.9597453798327397E-3; n = 1.
The test system of the next assay is CDK9. The conditions noted are these: read-out: apparent Kd; compound concentrations: 100 nM and 1000 nM (sheet 'Samples'), CATDS: 4.5836362442514197E-3; n = 1.
A further assay concerns MTOR. The conditions noted are these: read-out: apparent Kd; compound concentrations: 100 nM and 1000 nM (sheet 'Samples'), CATDS: 1.26439105920185E-2; n = 1.
The mark [1] stands for this setting: compound concentrations:100 nM and 1000 nM (sheet 'Samples').

As to `O=C1N=C(NCCc2ccc(Cl)cc2)S/C1=C\c1ccc2ncccc2c1` [RO4498479-000], the potency estimated from few doses was 500 nM in the assay on AXL (CATDS: 1.04698651204191E-2); 349 nM with CSK (CATDS: 1.24616497834408E-2); 262 nM in the assay with EPHA1 (CATDS: 1.45728088711572E-2); 1110 nM with EPHB3 (CATDS: 7.7760925850710602E-3); 613 nM in the assay on LYN (CATDS: 9.5944426584782493E-3); 843 nM with PIK3CG (CATDS: 8.5012457956318496E-3). Also, the potency estimated from few doses with RIPK2 (compound concentrations: 100 nM and 1000 nM (sheet 'Samples'), CATDS: 1.0901360132345101E-2) was 458 nM; in the assay on ULK1 (CATDS: 1.00048929217101E-2) it was 555 nM.
With `Cl.NCc1ccc(-c2nc(-c3ccc(Cl)c(O)c3)c(-c3ccncc3)[nH]2)cc1` [SB-476429-A], the potency estimated from few doses in the assay with MAPKAPK2 (setting [1]) was 94.8 nM; with RIPK2 (setting [1]) it was 22.7 nM; in the assay with TGFBR2, 1200 nM.
Turning to `CCn1c(-c2nonc2N)nc2c(-c3ccccc3)ncc(OCCCN)c21.CCn1c(-c2nonc2N)nc2c(-c3ccccc3)ncc(OCCCN)c21.O=C(O)C(F)(F)F.O=C(O)C(F)(F)F` [GSK260205A], the potency estimated from few doses in the assay on CDC42BPG (CATDS: 6.3279699360334701E-2) was 187 nM; with MAPKAPK2 (compound concentrations: 100 nM and 1000 nM (sheet 'Samples'), CATDS: 0.102958619201112), 74.4 nM; with PDGFRB (CATDS: 3.4568718881872497E-2) it was 808 nM.
Regarding `Cc1cccc2c(-c3ccncn3)c(-c3ccc(F)cc3)nn12` [GW515532X], the potency estimated from few doses in the assay on MAPKAPK2 (compound concentrations: 100 nM and 1000 nM (sheet 'Samples'), CATDS: 0.245203674473806) was 1400 nM.
In the case of `COc1cccc2c(-c3ccncc3)c(-c3ccc(F)cc3)nn12` [GW468513X], in the assay with MAPKAPK2 (compound concentrations: 100 nM and 1000 nM (sheet 'Samples'), CATDS: 0.11200666699730499), the potency estimated from few doses is 80.6 nM.
For the compound `Cc1cccc(-c2nc(Nc3ccncc3)c3sccc3n2)n1` [GW869641X], the potency estimated from few doses is 722 nM in the assay with RIPK2 (setting [1]) and 363 nM with TGFBR2.
For the compound `CCn1c(-c2nonc2N)nc2c(C#CC(C)(C)O)nc(OCCNC)cc21.Cl` [GSK949675A], the potency estimated from few doses with PRKG1 (setting [1]) was 1370 nM.
In the case of `CONC1=NC(=O)/C(=C/c2ccc3ncccc3c2)S1` [RO4613269-000], the potency estimated from few doses with PIK3CG (CATDS: 0.172527207279461) was 606 nM.
For `Fc1ccc(-c2c(-c3ccncc3)[nH]c3cccnc23)cc1` [RO1153853-000], the potency estimated from few doses in the assay on MAPKAPK2 (compound concentrations: 100 nM and 1000 nM (sheet 'Samples'), CATDS: 8.5753103075807094E-2) is 373 nM; in the assay on RIPK2 (compound concentrations: 100 nM and 1000 nM (sheet 'Samples'), CATDS: 7.5197956220231496E-2), 498 nM.
As for `COc1ccc(Nc2ncc(C#N)c(Nc3ccccc3C(N)=O)n2)cc1N1CCN(C)CC1.Cl` [GSK1558669A], the potency estimated from few doses is 671 nM in the assay with CDK2 (CATDS: 7.0892729990410901E-3), 724 nM with LYN (CATDS: 6.9772111779179699E-3), 1030 nM in the assay on PDGFRB (CATDS: 6.5181238774795402E-3) and 77.8 nM with ULK1 (CATDS: 1.40188360119969E-2).
As for `CCn1c(-c2nonc2N)nc2c(C#CCN)ncc(OCCCN)c21.O=C(O)C(F)(F)F` [GSK561866B], the potency estimated from few doses in the assay with PKN2 (CATDS: 7.8850535448236003E-2) was 1510 nM; in the assay with ROCK1 (CATDS: 8.4465602866789904E-2), 1010 nM.
On to `Cn1ncc2c(N)ncnc21` [SKF-18267], for which the potency estimated from few doses with AXL (CATDS: 4.1647880989247304E-3) was 1210 nM; in the assay on CDC42BPA, 1370 nM; in the assay on CDC42BPG (CATDS: 5.4078712502347798E-3), 700 nM; in the assay with CDK2 (CATDS: 5.1697348126272004E-3), 762 nM; with CDK9 it was 974 nM; in the assay with CSK (CATDS: 4.6419413759929496E-3), 948 nM. For the same compound, the potency estimated from few doses was 506 nM in the assay with EPHA1 (CATDS: 6.5055673029188101E-3); 2290 nM in the assay with EPHB3 (CATDS: 3.3263666790724102E-3); 586 nM in the assay on LYN (CATDS: 5.9641678427723097E-3); 1250 nM in the assay on MAPKAPK2 (compound concentrations: 100 nM and 1000 nM (sheet 'Samples'), CATDS: 4.1039976146892603E-3); 192 nM with MTOR; 280 nM with PIK3CG (CATDS: 9.5970287600273298E-3). Moreover, the potency estimated from few doses in the assay with PKN2 (CATDS: 4.0047157593236004E-3) was 1330 nM; with PRKG1 (compound concentrations: 100 nM and 1000 nM (sheet 'Samples'), CATDS: 4.7487342618258797E-3), 904 nM; in the assay with ROCK1 (CATDS: 4.4818399275614899E-3) it was 1020 nM; with ULK1 (CATDS: 3.78452040785661E-3), 1550 nM.
